Experimental findings from PubChem BioAssay (NCI) are described below.

Test systems include SK-MEL-2 melanoma; EKVX NSCLC; SN12C renal; UO-31 renal; TK-10 renal; ACHN renal; CAKI-1 renal; A498 renal; CCRF-CEM leukemia; MOLT-4 leukemia.
Common to all, as to experiment: NCI-60 one-dose screen, 48 h (100 = growth as untreated, 0 = no growth, -100 = all killed)
What all share (settings): 10 µM unless noted

The panel holds about 83,000 compounds, 20% with a hit somewhere; the sample as a whole holds those more often.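 The test compound was applied at a single concentration to cells in 96-well plates for 48 hours, and percent growth was recorded.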 Values without a mark were called inactive. Activity calls are given as the source filed them. How the source made its calls: active means growth percent below 10; inactive means the rest.

Take `Oc1ccc(Nc2ccccc2)cc1`: the growth in the test on SK-MEL-2 melanoma is 125%; with EKVX NSCLC it was 81.6%; in the test on SN12C renal it was 90.3%; in the test on UO-31 renal, 68.4%; with TK-10 renal, 117%; with ACHN renal, 46.9%. Moreover, the growth in the test with CAKI-1 renal was 65.4%; in the test with A498 renal, 87.4%; in the test with CCRF-CEM leukemia, 0.482% (active); with MOLT-4 leukemia, 88.6%.

For `CCCCC(=O)OC1CCCCC1C` (stereo not given), the growth in the test with SK-MEL-2 melanoma is 111%; in the test on EKVX NSCLC, 104%; in the test on SN12C renal, 94.1%; in the test with UO-31 renal, 93.2%; in the test on TK-10 renal it was 94.5%; with ACHN renal, 94.4%. In addition, the growth was 94.9% in the test on CAKI-1 renal, 93.2% in the test on A498 renal, 94.3% in the test with CCRF-CEM leukemia and 109% with MOLT-4 leukemia.

On to `Cn1cc(-c2csc(-c3cn(C(=O)OC(C)(C)C)c4ccc(Br)cc34)n2)c2cccnc21`, for which the growth was 91.5% in the test with SK-MEL-2 melanoma; 79.2% with EKVX NSCLC; 87.4% in the test on SN12C renal; 82.4% in the test with UO-31 renal; 92.5% with TK-10 renal; 48.8% in the test with ACHN renal. In addition, the growth in the test with CAKI-1 renal was 79.3%; with A498 renal it was 96.3%; with CCRF-CEM leukemia it was 71%; with MOLT-4 leukemia it was 97.4%.

As for `CN(C)c1ccc(N=C2C=CC(=O)C=C2)cc1`, the growth is 97.1% in the test with SK-MEL-2 melanoma; 75.3% in the test with EKVX NSCLC; 92% in the test on SN12C renal; 73.7% in the test with UO-31 renal; 111% in the test with TK-10 renal; 69.3% in the test on ACHN renal. The growth in the test with CAKI-1 renal is 81%; with A498 renal, 93.1%; in the test with CCRF-CEM leukemia, 75.5%; in the test on MOLT-4 leukemia, 51.3%.

`O=[N+]([O-])c1cccc(/C=N\Nc2ccccc2)c1`: the growth in the test with SK-MEL-2 melanoma is 42.1%; in the test on EKVX NSCLC it was 59.8%; in the test with SN12C renal it was 74.7%; in the test with UO-31 renal, 47.4%; with TK-10 renal, 98.7%; with ACHN renal, 41.9%. Besides, the growth in the test on CAKI-1 renal is 59.9%; in the test with A498 renal, 101%; in the test with CCRF-CEM leukemia, 59.5%; in the test on MOLT-4 leukemia, 71.5%.

For the molecule `COc1cnc2c(c1)C(=O)c1c-2n(CCCNC(C)C)c(=O)c2cc([N+](=O)[O-])ccc12`, the growth is -58.6% (active) in the test on SK-MEL-2 melanoma; -50% (active) in the test with EKVX NSCLC; -54.6% (active) with SN12C renal; -75.6% (active) with UO-31 renal; -63.6% (active) in the test on TK-10 renal; -84.5% (active) in the test with ACHN renal. In addition, the growth is -71.8% (active) in the test on CAKI-1 renal, -84.7% (active) in the test on A498 renal, 2.43% (active) with CCRF-CEM leukemia and -15.6% (active) with MOLT-4 leukemia.

Regarding `CC(=O)O[C@H]1CC[C@@]2(C)C(=CC[C@@H]3[C@@H]2CC[C@]2(C)C(=O)N(O)C(=O)C[C@@H]32)C1`, the growth in the test on SK-MEL-2 melanoma was 80.4%; with EKVX NSCLC, 102%; with SN12C renal it was 97.2%; in the test on UO-31 renal it was 97.4%; in the test on TK-10 renal, 101%; in the test on ACHN renal, 89.3%. The growth in the test on CAKI-1 renal was 64.1%; in the test with A498 renal, 92.7%; in the test with CCRF-CEM leukemia, 86%; in the test with MOLT-4 leukemia, 79.5%.

As for `Brc1ccc2[nH]cc(-c3nc(-c4c[nH]c5ncccc45)cs3)c2c1`, the growth is 36.3% with SK-MEL-2 melanoma; 43.9% in the test on EKVX NSCLC; 49.8% in the test on SN12C renal; 19.2% in the test with UO-31 renal; 30.1% with TK-10 renal; 15.9% in the test with ACHN renal. For the same molecule, the growth is 7.49% (active) in the test on CAKI-1 renal, 43.6% in the test with A498 renal, 29.7% in the test on CCRF-CEM leukemia and 18.4% in the test with MOLT-4 leukemia.

On to `C=CC(=O)N[C@H](Cc1ccc(-c2cc(Cl)cc(Cl)c2)cc1)[C@H](O)[C@@H](O)C(=O)O`, for which the growth in the test with SK-MEL-2 melanoma was 90%; in the test with EKVX NSCLC, 90%; in the test with SN12C renal, 98.5%; in the test with UO-31 renal it was 86.8%; in the test with TK-10 renal it was 81.7%; in the test with ACHN renal, 101%. The growth is 84% in the test with CAKI-1 renal, 80.6% in the test with A498 renal, 80.2% with CCRF-CEM leukemia and 102% with MOLT-4 leukemia.

In the case of `CSc1ccc(N(C)c2nc(C)nc3c2CCC3)cc1`, the growth in the test with SK-MEL-2 melanoma is 24%; with EKVX NSCLC, 52.6%; in the test with SN12C renal, 18.4%; with UO-31 renal, 29.3%; in the test with TK-10 renal, 56.6%; with ACHN renal it was 18.3%. Further, the growth in the test on CAKI-1 renal is 20.5%; in the test with A498 renal it was -8.39% (active); in the test on CCRF-CEM leukemia, 8.07% (active); with MOLT-4 leukemia, 6.54% (active).

For the molecule `COc1ccc(OC)c(-c2c(C#N)c(-c3ccco3)nc3c2c(-c2ccccc2)nn3-c2ccccc2)c1`, the growth was 99.4% with SK-MEL-2 melanoma; 87.1% in the test with EKVX NSCLC; 94.6% with SN12C renal; 84.1% in the test on UO-31 renal; 98% with TK-10 renal; 96.4% in the test with ACHN renal. The growth in the test with CAKI-1 renal was 82.3%; in the test with A498 renal, 98.5%; in the test with CCRF-CEM leukemia, 94.1%; in the test on MOLT-4 leukemia, 96.3%.
